Results on 103 compounds are retold here after PubChem BioAssay AID488841 (Sanford-Burnham Center for Chemical Genomics, 2010).

Among all 1,400 compounds or so, about 380 (27%) were called active.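 The calls were made as follows: active = mean inhibition above 50% across duplicate retests at 10 µM; inactive = the rest.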 The list shows a part of the results.

This experiment can be described thus: inhibition of NALP1/ASC/caspase-1 reporter signal in yeast, confirmation, NALP1 inhibitor project, S. cerevisiae, luminescence, single concentration (AID 488841).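 Also: plate controls were DMSO in galactose medium for no effect and cells in plain SD medium for full effect.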 To be noted: S. cerevisiae NALP1/ASC/Caspase-1 reporter, beta-gal luminescence; at 10 µM; stronger effect = higher value.
In the case of `Cn1nc(-c2ccccc2)c(-c2nc(-c3ccc(Cl)cc3)no2)c1Cl`, the inhibition is 16.6% (inactive). As for `CCN1CCN(c2cc(C(C)C)nc3c(-c4ccccc4)c(C)nn23)CC1`, the figure is 40.4% (inactive); as for `CC(C)(CN1CCN(Cc2ccccc2)CC1)NS(=O)(=O)c1ccc(Cl)cc1`, 42.2% (inactive); as for `Cc1ccc(OCc2nc(-c3ccc(Cl)cc3)n[nH]2)cc1`, 66.9% (active). As for `c1ccc(-c2c(-c3ccccc3)n(Cc3ccco3)c3ncnc(NCCCn4ccnc4)c23)cc1`, the figure is 38% (inactive); as for `CCCCCCCCCCCCCCCCn1cc[n+](CC(C)=O)c1`, 76.5% (active).

For the compound `CC(=O)Nc1cccc(OCCCNC(=O)C2CCC2)c1`, the inhibition was 28.2% (inactive). As for `O=C(NCCc1csc(-c2ccccc2)n1)c1ccc(Br)o1`, the figure is 57.4% (active). For the compound `COc1ccc(Cc2ccc(OC)c(N)c2)cc1N`, the inhibition was 36.5% (inactive).

`Cc1cc(C)cc(C(=O)OCC(=O)NCCNC(=O)COC(=O)c2cc(C)cc(C)c2)c1`: the inhibition was 31.4% (inactive). As for `CN(C)C(C)(C)C#CCC(c1ccccc1)c1ccccc1`, the figure is 61.6% (active). For the compound `COc1ccc(OC)c(N/C(=N/C(=S)Nc2ccccc2)Nc2nc(C)cc(C)n2)c1`, the inhibition is 30.3% (inactive).

Take `CCOC(=O)C1C(=O)Oc2ccc3ccccc3c2C1C1CCOC1=O` (stereo not drawn): the inhibition was 19.4% (inactive). As for `CCc1ccc(NCc2nc(-c3ccccc3)no2)cc1`, the figure is 46.7% (inactive); as for `CC(C)CC(=O)N1CCN(S(=O)(=O)c2ccccc2)CC1`, 24.9% (inactive); as for `O=C(CN(Cc1ccccc1)S(=O)(=O)c1ccc(S(=O)(=O)N2CCOCC2)cc1)Nc1ccccc1`, 27.6% (inactive). As for `CC(=O)N(C1=C(Cl)C(=O)c2ccccc2C1=O)C1CCCCC1`, the figure is 58% (active); as for `COc1ccc2[nH]c(C)c(CCNC(=S)Nc3cc(C)cc(C)c3)c2c1`, 30% (inactive); as for `O=C(C[n+]1ccc(C(=O)N/N=C/c2ccc(OCc3ccccc3)cc2)cc1)c1ccccc1`, 58.6% (active). Consider `CC1CCCN(c2nc(NCc3ccco3)nc(N)c2[N+](=O)[O-])C1` (stereo not drawn), for which the inhibition was 55.1% (active). As for `O=C(NC(N1CCOCC1)C(Cl)(Cl)Cl)c1ccc(Br)cc1` (stereo not drawn), the figure is -17.9% (inactive); as for `COCC(=O)OCC(=O)Nc1cc(C(C)(C)C)nn1-c1ccccc1`, 25.4% (inactive). As for `CCSc1nnc(NC(=O)c2ccccc2)s1`, the figure is 83.2% (active); as for `Cc1cccc(N2C(=O)CC(Sc3ccccc3C(=O)O)C2=O)c1` (stereo not drawn), 42.5% (inactive); as for `CCOc1nc(-c2ccccc2Cl)ccc1C#N`, 42.2% (inactive).

For `CCCCCCCCCCCCCCCC[n+]1cccc2ccccc21`, the inhibition was 95% (active). As for `CN1/C(=C\C(=O)Nc2ccc(Cl)cc2)C(C)(C)c2ccccc21`, the figure is 42.2% (inactive); as for `O=C1c2ccccc2C(=O)c2c1ncn2-c1ccccc1`, 24.1% (inactive).

For `CCOC(=O)COc1ccccc1/C=C\[N+](=O)[O-]`, the inhibition was 101% (active). As for `COc1ccc(/C=C2\SC(N3CCc4ccccc4C3)=NC2=O)cc1`, the figure is 69.8% (active); as for `O=C(C(Cc1ccccc1)n1cccc1)N1CCN(c2ccccc2)CC1` (stereo not drawn), 46% (inactive).

As to `Cc1cccc(/C=N/n2c(-c3cc(-c4ccccc4)n[nH]3)n[nH]c2=S)c1`, the inhibition was 27.3% (inactive).

In the case of `Cc1cc(N/N=C/c2ccc(Cl)cc2)nc(NCc2ccccc2)n1`, the inhibition is 33.7% (inactive). As for `OC(COc1ccc2c(c1)CCC2)CN1CCN(c2ccccc2F)CC1` (stereo not drawn), the figure is 73.8% (active); as for `Cc1ccc(C(=O)Oc2ccc3c(c2)ncn3C)cc1`, 47.5% (inactive); as for `OC(CNCCC1C=Nc2ccccc21)Cn1c2ccc(Cl)cc2c2cc(Cl)ccc21` (stereo not drawn), 40.7% (inactive). As for `Cc1c(-c2nc(N)nc(Nc3ccccc3)n2)oc2ccccc12`, the figure is 37.3% (inactive); as for `COc1cc(/C=C(\NC(C)=O)C(=O)Nc2cccc(O)c2)ccc1OC(C)=O`, 28.1% (inactive). As for `COc1ccc2c(c1)NC(=O)CC(c1ccccc1)=N2`, the figure is 43.5% (inactive); as for `O=C(Nc1ccc(Cl)c(Cl)c1)Oc1ccc(NC(=O)c2ccco2)cc1`, 52.8% (active); as for `CNC(CC(=O)c1ccc([N+](=O)[O-])cc1)C(Cl)(Cl)Cl` (stereo not drawn), 47.5% (inactive). `CCSc1nnc(-c2ccncc2)n1Cc1ccccc1`: the inhibition was 35.8% (inactive).

Consider `Cc1cccc(NC2=C(Cl)C(=O)OC2NC(=O)c2ccccc2)c1` (stereo not drawn), for which the inhibition was 7.1% (inactive).

As to `CCCCN(C)CCC(=O)Nc1ccc(Cl)cc1`, the inhibition was 28.4% (inactive). Turning to `Cc1ccc2c(Cl)c(C)c(N3CCCCC3)nc2n1`, the inhibition was 55.4% (active). As for `Cc1occc1C(=O)Nc1c(F)c(F)c(F)c(F)c1F`, the figure is 25.9% (inactive); as for `CC(=O)N1CCCc2cc(S(=O)(=O)N3CCc4ccccc4C3)ccc21`, 33.2% (inactive). As for `CN(C)Cc1ccccc1COc1ccccc1`, the figure is 23.2% (inactive); as for `CN1C/C(=C/c2ccncc2)C(=O)/C(=C/c2ccncc2)C1`, 13.2% (inactive). As for `CC(=O)C1=C(O)C(=O)N(CCC(=O)O)C1c1ccc(Cl)cc1Cl` (stereo not drawn), the figure is 24.1% (inactive); as for `Cc1cc(Br)ccc1OCCCCN1CCC(C)CC1`, 52.2% (active). As to `COc1cc(N2C(=O)CSC2=S)cc(OC)c1OC`, the inhibition is 78.7% (active). Take `Cc1noc2ncc(C(=O)c3cc(F)ccc3O)cc12`: the inhibition was 17.8% (inactive). Regarding `COc1ccccc1C(C[N+](=O)[O-])c1c(N)n(C)c(=O)n(C)c1=O` (stereo not drawn), the inhibition is 93.7% (active). `CCOC(=O)/C(=C/c1ccc(OC(=O)c2ccccc2)cc1)C(C)=O`: the inhibition was 55.4% (active). Take `CN1C(=O)CSc2ccc(NC(=O)N3CCN(c4ccccn4)CC3)cc21`: the inhibition is 24% (inactive).

Regarding `CCOC(=O)CNC(c1ccccc1)c1cc(Br)ccc1NC(=O)CCN1CCOCC1` (stereo not drawn), the inhibition is 27.6% (inactive). As for `COC(=O)COc1ccc(S(=O)(=O)NCCC2=CCCCC2)cc1Cl`, the figure is 28.2% (inactive). On to `Cc1ccc(/C(N)=N/OC(=O)c2ccc3c(c2)OCO3)cc1`, for which the inhibition is 77.3% (active). Regarding `CC(/C=N/NC(=O)c1c(Br)cnn1C)=C\c1ccccc1`, the inhibition is 54.4% (active). Take `O=C(O)Cn1nc(-c2ccccc2)oc1=O`: the inhibition is 27.4% (inactive). As for `Cc1cc(C)c([C@@H]2C[C@H]3CN(C4CCCC4)C(=O)[C@]34CCCN24)c(-n2cccn2)c1`, the figure is 28.9% (inactive); as for `O=C1/C(=C/c2ccco2)Cc2ccccc21`, 38.1% (inactive); as for `Cc1ccc(Nc2nnc(SCC(=O)Nc3ccc(S(=O)(=O)N4CCOCC4)cc3)s2)cc1`, 18.2% (inactive). As for `N#Cc1cccc(N=Cc2c(O)ccc3ccccc23)c1`, the figure is 24.8% (inactive). As for `Cc1c([N+](=O)[O-])c(C(=O)Nc2ccc3c(c2)OCCO3)nn1C`, the figure is 27.4% (inactive); as for `CCOc1ccc(NC(=O)c2csc3c2CCCC3)cc1`, 52.4% (active); as for `COc1cc(/C=C2\SC(=Nc3ccc(F)cc3)N(c3ccc(F)cc3)C2=O)ccc1OCC(=O)O`, 26.6% (inactive).

In the case of `Cc1cc(NC(=O)/C=C/c2ccccc2Cl)no1`, the inhibition is 46.5% (inactive). Regarding `CCc1cccc(CC)c1NC(=S)NCCc1c(C)[nH]c2ccccc12`, the inhibition is 37.9% (inactive). As for `COCCn1c(SCC(=O)NC(=O)NC(C)(C)C)nc2ccccc21`, the figure is 27.5% (inactive); as for `O=C(N/N=C/c1ccc2nccnc2c1)c1ccccc1O`, 25.7% (inactive). As for `O=S(=O)(c1ccc(Br)cc1)N1CCCN(Cc2cccc(F)c2)CC1`, the figure is 59.5% (active); as for `CC(C)C(NC(=O)CN1C(=O)c2ccccc2S1(=O)=O)C(C)C`, 21.5% (inactive).

`O=C(Cc1ccc(-n2c(=O)[nH]c3ccccc3c2=O)cc1)N1CCN(c2ccccc2)CC1`: the inhibition was 18.6% (inactive). As for `O=C(c1ccc2c(Cl)c3c(nc2c1)CCCC3)N1CCN(c2ccc(F)cc2)CC1`, the figure is 64.8% (active); as for `O=C1O/C(=C/c2ccccc2)c2ccccc21`, 73.8% (active); as for `CC(C)N(C)CCOC(=O)c1ccccc1Br`, 30.6% (inactive). On to `C#CCN(C)CCCOc1ccc(Cl)cc1Cl`, for which the inhibition was 55.1% (active). As for `Nc1ccc(Oc2cccc(Oc3ccc(N)cc3)c2)cc1`, the figure is 50.5% (active); as for `CCOc1ccccc1C1CC(=O)NC(SCC(=O)Nc2nccs2)=C1C#N` (stereo not drawn), 10.4% (inactive); as for `COc1ccc(CNCC(O)(c2ccccc2)c2ccc(Cl)cc2)cc1` (stereo not drawn), 57.9% (active). With `Cc1ccc2nc(-c3ccc(NC(=O)CN(c4ccccc4C)S(C)(=O)=O)cc3)sc2c1`, the inhibition was 37.2% (inactive). As for `CCn1nc(C)cc1Nc1ccccc1`, the figure is 22.3% (inactive); as for `CCCn1nc(NC(=O)c2ccccn2)c2cc3cc(C)ccc3nc21`, 13.2% (inactive); as for `CN(C)CCCN(C(=O)CCOc1ccccc1)c1nc2c(F)cccc2s1`, 64.8% (active).

As for `C#CCOc1c(Br)cc(/C=N/O)cc1OCC`, the inhibition was -19.1% (inactive). As for `CCCCOc1ccc(C(=O)CCN2CCCCC2)cc1`, the inhibition is 41.4% (inactive). As for `C=CCNCCCCOc1ccc(Br)cc1C`, the figure is 41.7% (inactive); as for `CCCNC(=O)c1nnsc1S(=O)c1ccc(Cl)cc1` (stereo not drawn), 99.3% (active); as for `COC(=O)c1ccc(Cn2cnc3c(cnn3-c3ccc(Cl)cc3)c2=O)o1`, 34.6% (inactive).

In the case of `CCCCCCOc1ccc(N2C(=O)CC(N3CCC(C(=O)OCC)CC3)C2=O)cc1` (stereo not drawn), the inhibition was 21.6% (inactive).

Turning to `N#C/C(=C\c1ccc([N+](=O)[O-])o1)c1nc2ccccc2[nH]1`, the inhibition was 24.8% (inactive).

Regarding `COC(=O)c1ccccc1SC1CC(=O)N(c2ccccc2)C1=O` (stereo not drawn), the inhibition is 40.2% (inactive). Regarding `O=C(Nc1cccc(-c2cn3ccccc3n2)c1)c1cccc(Cl)c1`, the inhibition is 39.9% (inactive). Consider `CCn1c2ccccc2c2cc(NC(=O)c3ccc(C)c([N+](=O)[O-])c3)ccc21`, for which the inhibition was 42.1% (inactive). As for `CCCC(CCC)c1nc2ccncc2[nH]1`, the figure is 27.4% (inactive); as for `CCCc1ccc(-c2c(C)sc(N)c2C#N)cc1`, 39% (inactive); as for `CCN1c2ccccc2-c2nc3ccccc3n2C1c1cccs1` (stereo not drawn), 32.9% (inactive). As for `COc1cc(S(=O)(=O)NCc2cccnc2)ccc1F`, the figure is 27.6% (inactive); as for `CN(C)S(=O)(=O)c1ccc(N2CCCC2)c(C(=O)Nc2nc3ccccc3s2)c1`, 36.7% (inactive). For `CCn1c(COc2ccccc2C)nnc1SCC(=O)N1CCN(c2ccccc2)CC1`, the inhibition is 20.6% (inactive). As for `CCCCC(CC(O)COCCC)c1n[nH]c(=S)n1-c1ccccc1` (stereo not drawn), the figure is 44.8% (inactive).
